This is an account of results in PubChem BioAssay (Tox21).

Molecules are shown by their SMILES. Records with an inconclusive call do not appear. A call without a number means that no potency is given here. Activity calls are given as the source filed them. Calls come from the whole dose curve; as a rule, active = well fitted cell-killing curve with a large enough effect in the repeat runs; inconclusive = weak or mixed curves; inactive = flat fitted curve, though single readings scatter.

This test is described as follows: qHTS assay to identify small molecule antagonists of the TGF-beta/Smad signaling pathway - cell viability counter screen (AID 1346824). Note: nearly all actives have a fitted effect of over 50% in size. Particulars: SBE-bla HEK293T viability, CellTiter-Glo luminescence; series mostly up to 76.8 µM. An excerpt:
U.S. Tox21 Program National Center for Advancing Translational Sciences [NCATS] NIH Chemical Genomics Center [NCGC] U.S. Environmental Protection Agency [EPA] National Institutes of Environmental Health Sciences [NIEHS] National Toxicology Program [NTP] U.S. Food and Drug Administration [FDA] Tox21 Assay Overview: Transforming growth factor beta (TGF-beta) superfamily consists of a large number of structurally related dimeric proteins that act as hormones or local mediators in regulating a wide range of biological functions. This superfamily includes TGF-betas themselves, the bone morphogenetic proteins (BMPs) and the activins. These ligands induce oligomerization of serine/threonine receptor kinases and phosphorylate the cytoplasmic signaling molecules of Smad protein family. CellSensor SBE-bla HEK 293T cell line (Life Technologies, Carlsbad, CA), responsive to TGF-beta was used to screen Tox21 10K compound library for identification of agonists/antagonists of the Smad signaling pathway. This cell line contains a beta-lactamase reporter gene under control of the Smad binding element (SBE) stably integrated into HEK 293T cells. Also cytotoxicity of the compounds was tested in parallel by measuring the cell viability using CellTiter-Glo assay system in the same wells.
Tox21 Assay Protocol Summary: SBE-bla HEK 293T cells were dispensed at 4,000/well in 5 uL of assay medium into black wall/clear-bottom 1536-well plates using a Multidrop Combi (ThermoFisher Scientific, Waltham, MA) dispenser. After the assay plates were incubated at 37 C and 5% CO2 for an overnight, 23 nL of compounds dissolved in DMSO, positive controls or DMSO only was transferred to the assay plate by a Pintool station (Kalypsys, San Diego, CA). Compound transfer was followed by the addition of 1 uL of 0.25 ng/mL TGF-beta1 or assay buffer using two separate tips of Flying Reagent Dispenser (FRD, Aurora Discovery, San Diego, CA). The assay plates were incubated at 37 C and 5% CO2 for 5 hr. One uL of LiveBLAzer B/G FRET substrate (Life Technologies) was added using a Flying Reagent Dispenser (FRD, Aurora Discovery, San Diego, CA) and the plates were incubated at room temperature for 2 hr. Fluorescence intensity (405 nm excitation, 460 nm and 530 nm emissions) was measured using an Envision plate reader (PerkinElmer, Shelton, CT). For cytotoxicity read, 4 uL of CellTiter-Glo reagent (Promega Corporation, Madison, WI) was added to each well of the assay plates using FRD. After 30 min incubation at room temperature, the luminescence intensity was measured using ViewLux plate reader (PerkinElmer).
For orientation: qHTS replaces the single test concentration by a dilution series.
On to `Cc1ccccc1[N+](=O)[O-]`, for which the Potency result is “inactive”.
Under `O=[N+]([O-])c1ccc(O)c([N+](=O)[O-])c1` stands “inactive”; under `CC(C)Oc1cc(-n2nc(C(C)(C)C)oc2=O)c(Cl)cc1Cl`, “inactive”; under `C#C[C@]1(O)CC[C@H]2[C@@H]3CCC4=CC(=O)CC[C@]4(C)[C@H]3CC[C@@]21C`, “inactive”.
Under `CC(O)CCO` (stereo not given) stands “inactive”; under `CN(C)C(=O)Nc1ccc(Cl)cc1`, “inactive”.
With `c1cc(OCC2CO2)ccc1Cc1ccc(OCC2CO2)cc1` (stereo not given), the Potency result was “inactive”.
Turning to `CCC(CC)Nc1c([N+](=O)[O-])cc(C)c(C)c1[N+](=O)[O-]`, the Potency entry is “inactive”.
For the compound `Nn1cnnc1`, the Potency result was “inactive”.
For the compound `O=C(NC(=O)c1c(F)cccc1F)Nc1ccc(Cl)cc1`, the Potency entry is “inactive”.
For `COC(=O)c1sccc1S(=O)(=O)NC(=O)Nc1nc(C)nc(OC)n1` the value was “inactive”; for `CCC(C)c1cc([N+](=O)[O-])cc([N+](=O)[O-])c1O` (stereo not given), “inactive”.
Under `O=C(CCl)c1ccccc1` stands “inactive”; under `CC1(C)C(C=C(Cl)Cl)C1C(=O)OC(C#N)c1cccc(Oc2ccccc2)c1` (stereo not given), “inactive”.
Under `CCCCCCCCC(=O)NCc1ccc(O)c(OC)c1` stands “inactive”.
`CCCCOCCOP(=O)(OCCOCCCC)OCCOCCCC`: the Potency entry was “inactive”.
For `O=P(O)(O)CCCl`, the Potency entry was “inactive”.
Under `Oc1cc(Cl)ccc1Oc1ccc(Cl)cc1Cl` stands “inactive”; under `ClC1C(Cl)C(Cl)C(Cl)C(Cl)C1Cl` (stereo not given), “inactive”; under `CC(C)(C)c1ccccc1O`, “inactive”.
For `Cc1cc(C)cc(C)c1` the value was “inactive”.
Under `Nc1cccnc1` stands “inactive”; under `CC(C)(OOC(C)(C)c1ccccc1)c1ccccc1`, “inactive”.
On to `Cc1cc(Cl)ccc1OCCCC(=O)O`, for which the Potency result is “inactive”.
Under `NC(=S)Nc1ccccc1` stands “inactive”; under `CCOc1cc(Oc2ccc(C(F)(F)F)cc2Cl)ccc1[N+](=O)[O-]`, “inactive”; under `CCCCCCCCOC(=O)c1ccccc1C(=O)OCCCCCCCC`, “inactive”.
Under `c1nc[nH]n1` stands “inactive”; under `C=CCc1ccc2c(c1)OCO2`, “inactive”.
For `C=CCN(CC=C)C(=O)C(Cl)Cl` the value was “inactive”; for `CCOc1cc(C=O)ccc1O`, “inactive”.
Regarding `CCCCC(CC)COC(=O)c1ccc(C(=O)OCC(CC)CCCC)c(C(=O)OCC(CC)CCCC)c1` (stereo not given), the Potency entry is “inactive”.
For `CC(C)C(=O)OCC(C)(C)C(OC(=O)C(C)C)C(C)C` (stereo not given), the Potency entry is “inactive”.
Under `O=S(=O)(Oc1ccc(Cl)cc1)c1ccc(Cl)cc1` stands “inactive”; under `CCOCN(C(=O)CCl)c1c(C)cccc1CC`, “inactive”; under `COP(=S)(OC)Oc1cc(Cl)c(Cl)cc1Cl`, “inactive”.
`CC(C)NC(C)C`: the Potency result is “inactive”.
Under `CCC(C)(C)c1ccc(O)cc1` stands “inactive”.
For `CCCCN(CCCC)N=O` the value was “inactive”; for `CN(C)c1ccc(C(=O)c2ccc(N(C)C)cc2)cc1`, “inactive”.
